Data: PubChem BioAssay (NCI)
This is part of a sample that, as a whole, favours compounds with a hit. Of some 83,000 tested, about 20% had one in any assay.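 The test compound was applied at a single concentration to cells in 96-well plates for 48 hours, and percent growth was recorded.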 Values without a mark were called inactive. Active and inactive are the calls of the source. The calls were made as follows: active = growth percent below 10; inactive = the rest.

Tests used:
Assay in all cases: NCI-60 one-dose screen, 48 h (100 = growth as untreated, 0 = no growth, -100 = all killed)
Settings in all cases: 10 µM unless noted
[1] = test system: T-47D breast
[2] = test system: BT-549 breast
[3] = test system: MDA-MB-435 melanoma
[4] = test system: SW-620 colon
[5] = test system: MCF7 breast
[6] = test system: HCT-116 colon
[7] = test system: KM12 colon
[8] = test system: HCC-2998 colon

SMILES | growth [1] | growth [2] | growth [3] | growth [4] | growth [5] | growth [6] | growth [7] | growth [8] [%]
C#Cc1cccc(NC(=O)c2ccccc2NC(=O)C=C)c1 | 76.6% [8.25 µM] | 102% [8.25 µM] | 103% [8.25 µM] | 109% [8.25 µM] | 82.4% [8.25 µM] | 102% [8.25 µM] | 97.8% [8.25 µM] | –
C(=C\c1nccc2c1[nH]c1ccccc12)/c1ccccc1 | 29.8% | 10.9% | -38.9% (active) | 14.8% | 8.84% (active) | 21.5% | 15.6% | –
O=C1c2c(O)cc(O)cc2-c2c(-c3ccc(O)cc3)oc3cc(O)cc1c23 | 8.47% (active) | 50.8% | 52.9% | 45.3% | 33.2% | 32.5% | 58.3% | –
O=C1/C(=C/c2ccccc2O)N=C2SCCCN12 | 84.5% | 98% | 96.6% | 89.3% | 92.2% | 95.5% | 90.2% | –
CC(C)(C)N1CCC1CN (centres undefined) | 96.3% | 118% | 104% | 104% | 126% | 99.5% | 107% | –
CC/C=C\C[C@H]1C/C=C2/C(=O)C=C[C@H]2C/C=C\CCCC(=O)O1 | 27.4% | 32% | 9.04% (active) | 25.4% | 46.2% | -41.9% (active) | -3.28% (active) | –
COc1cc(/C=C/c2cc(O)c3cc(C(C)=O)c(=O)oc3c2)cc2c1O[C@]1(C)CC[C@@H](O)C(C)(C)[C@H]1C2 | 60% | 35% | 21.2% | 28.4% | 5.64% (active) | 44.2% | 57.6% | –
COc1ccc2cc(-c3nn(-c4ccc(C(=O)O)cc4)cc3CO)ccc2c1 | 98.5% | 93.5% | 98.6% | 107% | 91% | 91% | 101% | –
C=CC(=O)Nc1cccc(-c2nc(SC)nc(NCCc3ccc(OC)c(OC)c3)c2C#N)c1 | 8.57% (active) | 25% | 24.2% | 80.8% | 16.5% | 31.4% | 64.6% | –
COc1ccc2nc(NC(=O)CSc3nnc4n3S(=O)(=O)c3ccccc3N4c3ccccc3)sc2c1 | 93.7% | 83.7% | 97.8% | 107% | 82.3% | 87.9% | 97.4% | –
O=c1c(F)cn(Cc2ccccc2CCl)c(=O)n1Cc1ccccc1CCl | -49.5% (active) | -73.9% (active) | -67.1% (active) | -74.6% (active) | -47.7% (active) | -56.9% (active) | -16.2% (active) | –
CC(=O)OC[C@H]1O[C@H](OC(C)=O)[C@H](NC(=O)/C=C/CCl)[C@@H](OC(C)=O)[C@@H]1OC(C)=O | 69.1% | 85.9% | 80.4% | 26% | 79.3% | 60.4% | 80.5% | –
COc1ccc2c(c1)O/C(=C\c1cccc(OCC(=O)Nc3nc4c(s3)CCCC4)c1)C2=O | 58.4% | 105% | 83.1% | 89.1% | 86.1% | 77.7% | 82% | –
COc1cccc2c1C(=O)c1c(O)c3c(c(O)c1C2=O)C[C@](O)(C(=O)CO)C[C@H]3O[C@@H]1C[C@@H](NC(=O)CCCN(C)C2(c3ccc(F)cc3)CC3CCC2C3)[C@H](O)[C@@H](C)O1 (some centres undefined) | 81.2% | 58.6% | -88.3% (active) | -78.5% (active) | -59% (active) | -90.1% (active) | -77.8% (active) | –
O=C(O)COc1ccc(Cl)cc1C1CCCCC1 | 114% | 117% | 107% | 104% | 104% | 101% | 103% | –
O=C(/C=C/c1ccccc1)c1ccc(O)c(CN2CCN(c3cc4c(cc3F)c(=O)c(C(=O)O)cn4C3CC3)CC2)c1 | 27.9% | 28.2% | 18.6% | 23.4% | 8% (active) | 3.95% (active) | 31.8% | –

SMILES | growth [1] | growth [2] | growth [3] | growth [4] | growth [5] | growth [6] | growth [7] | growth [8] [%]
COc1cccc(-c2nc3sccn3c2-c2ccnc(NCCNS(=O)(=O)c3ccccc3)c2)c1 | -18.3% (active) | 6.29% (active) | 22.6% | 40.8% | 27.4% | 18.5% | 22.2% | –
Cc1cc(C)nc(SC2=C(Nc3ccc(C)c(Cl)c3)C(=O)N(Cc3ccccc3)C2=O)n1 | 26% [30 µM] | 51.6% [30 µM] | 51.5% [30 µM] | 70.9% [30 µM] | 39.6% [30 µM] | 42.9% [30 µM] | 66.2% [30 µM] | –
COc1ccc(CN2c3ccccc3Sc3ccccc32)cc1O | 27.5% | 54.5% | 0.932% (active) | 31% | 26% | 12.9% | 17.6% | –
CC(C)(C)c1cc(C(C)(C)C)cc(S(=O)(=O)Nc2cc3ccccc3cc2C(=O)NCCN)c1 | 5.06% (active) | 101% | 0.859% (active) | -78% (active) | -10.6% (active) | 11.9% | -33.4% (active) | –
O=C(Nc1ccccc1Cl)c1ccc(NC2=C(Cl)C(=O)N(C3CCCCC3)C2=O)cc1 | 38.7% [30 µM] | 60.5% [30 µM] | 49.6% [30 µM] | 56.7% [30 µM] | 34.7% [30 µM] | 111% [30 µM] | 64.9% [30 µM] | –
C=CC(=O)Nc1cccc(-c2nc(SC)nc(NCCN3CCOCC3)c2C#N)c1 | 93% | 87.7% | 87.1% | 108% | 72.6% | 95.3% | 102% | –
C/C1=C\CC[C@@]2(C)O[C@H]2[C@H]2OC(=O)C(CN3CCN(CC4C(=O)O[C@H]5[C@H]4CC/C(C)=C/CC[C@@]4(C)O[C@@H]54)CC3)[C@@H]2CC1 (some centres undefined) | 81.5% | 105% | 89.1% | 86.3% | 74.4% | 88% | 98.5% | –
O=C1c2cccc3cccc(c23)C(=O)N1CCCCCN1CCN(CCCCCOc2ccc(-c3nc4ccc(N5CCOCC5)cc4[nH]3)cc2)CC1 | 0.907% (active) | 29.9% | 36.4% | 17.1% | -25.7% (active) | 73% | 20.6% | –
O=C1/C(=C/c2ccc(OCCCOc3ccc(Cl)cc3)cc2)N=C2SCCCN12 | 50.5% | 72.1% | 93.2% | 102% | 69.5% | 45.8% | 70.8% | –
COc1ccc2c(c1)C(=O)/C(=C/c1cccnc1)CC2 | 80.2% | 101% | 89.5% | 102% | 45.3% | 81.2% | 66.2% | –
CC(=O)O[C@H]1C(=O)[C@@]2(C)[C@H]([C@H](OC(=O)c3ccccc3)[C@]3(O)C[C@H](OC(=O)[C@H](OC(=O)CCC(=O)OC4CCC(S/N=C(N)/N=C(\N)N(C)C)CC4)[C@@H](NC(=O)c4ccccc4)c4ccccc4)C(C)=C1C3(C)C)[C@]1(OC(C)=O)CO[C@@H]1C[C@@H]2O (some centres undefined) | 46.7% | 35.9% | 5.75% (active) | 41.7% | 19.3% | 6.14% (active) | 10.7% | –
COc1cc(C(=O)Oc2ccccc2OC(=O)c2cc(OC)c(OC)c(OC)c2)cc(OC)c1OC | 102% | 94% | 103% | 109% | 97.2% | – | 90.8% | 101
O=C(N=Nc1c(O)[nH]c2ccc(Br)cc12)c1cc(-c2ccccc2)on1 | 101% | 104% | 95.8% | 103% | 93.2% | – | 100% | 103
CCCc1cc(=O)n2c(C(=O)Nc3cccc(C(=O)OCC)c3)c(C(=O)Nc3ccc(F)cc3)sc2n1 | 53.9% [30 µM] | 82.5% [30 µM] | 73.4% [30 µM] | 55.9% [30 µM] | 57.4% [30 µM] | 17.7% [30 µM] | 82.9% [30 µM] | –
O=C1Nc2c(ccc(Cl)c2Cl)/C1=C\c1ccc(C(F)(F)F)cc1 | 77.2% | 75.2% | 95.4% | 67.1% | 52.1% | – | 71.2% | 92.4
Oc1cccc2ccc(N/N=C/c3cc(CN4CCOCC4)c(O)c4ncccc34)nc12 | 26.9% | 18.4% | 23.8% | 26.2% | 18.6% | 23.5% | 13.7% | –
